# Source: PubChem
# D2 ag-1: agonists of human D2 dopamine receptor | actives 0.53% (n = 340,000) | activation, % at 2 µM | HEK293 T-REx D2 cells, calcium flux agonist mode | P14416;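 active = activation over 3 SD above normal in the single-dose calcium agonist read, cut at about 30% in these data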; note: 0% is about no effect
# Target sequence (P14416 whole entry, looked up): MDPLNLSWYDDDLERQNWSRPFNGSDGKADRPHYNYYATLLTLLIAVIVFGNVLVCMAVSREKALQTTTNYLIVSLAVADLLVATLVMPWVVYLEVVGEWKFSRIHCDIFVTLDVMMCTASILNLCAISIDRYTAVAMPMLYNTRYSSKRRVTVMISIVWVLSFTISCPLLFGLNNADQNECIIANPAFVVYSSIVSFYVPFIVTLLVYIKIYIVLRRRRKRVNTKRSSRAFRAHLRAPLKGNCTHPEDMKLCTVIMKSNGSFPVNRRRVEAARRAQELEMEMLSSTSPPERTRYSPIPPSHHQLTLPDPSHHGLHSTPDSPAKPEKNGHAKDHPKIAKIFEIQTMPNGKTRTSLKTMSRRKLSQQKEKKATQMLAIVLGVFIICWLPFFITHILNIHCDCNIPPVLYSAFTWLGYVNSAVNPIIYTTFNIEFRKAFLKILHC
#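 Tetracycline-induced HEK293 Trex cells with D2 receptor force-coupled to calcium signaling, plated overnight at 30 C and loaded with no-wash calcium dye. Calcium flux read kinetically for 180 s after compound addition; responses flag agonists.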
# D2 PAM-1: potentiates the human D2 dopamine receptor allosterically; DiscoveRx D2 beta-arrestin cells, luminescence, 90 min; 100% = 57 uM dopamine signal; potentiation, % (no concentration beside the values); actives 0.23% (n = 360,000); in the data active = potentiation above about 50%; inconclusive = mostly about 30% to 49%
#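 D2 cells co-treated with compound plus 50 nM dopamine (EC20) for 90 min at 37 deg C to detect potentiation. Beta-arrestin recruitment was read as enzyme-fragment luminescence after 1 h at ambient temperature. Full response was set by 57 uM dopamine.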
# D2 antag: antagonists of human D2 dopamine receptor; AID 485344; actives 2% (n = 340,000); inhibition, % at 10 µM; HEK293 TREx D2 cells, calcium flux, dopamine EC80; P14416; in the data active = inhibition above about 30%; inactive = below that, where a call was filed; note: 0% is about no effect
#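 Tetracycline-induced HEK293 TREx cells expressing D2 receptor forced-coupled to calcium signalling, loaded with no-wash calcium dye. Compounds added and calcium flux read 180 s, then dopamine added at EC80 and read a further 180 s.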
# D2 PAM-2: positively modulates the human D2 dopamine receptor allosterically; AID 485347; P14416; HEK293 T-REx D2, calcium flux, EC20 dopamine potentiation; actives 0.34% (n = 340,000); potentiation, % at 10 µM;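 active = potentiation over 3 SD above the plate norm, cut at about 30% in these data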; note: 0% is about no effect
#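 Using a no-wash calcium dye in inducible, force-coupled HEK293 Trex cells expressing D2, we tracked fluorescence each second for 180 s after compound, then for 180 s after EC20 dopamine to detect augmented signalling.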
# D2 ag-2: activates the human D2 dopamine receptor; P14416; actives 0.084% (n = 360,000); activation, % (concentration not given with the values); DiscoveRx PathHunter D2 beta-arrestin, luminescence, 90 min; 100% = 57 uM dopamine signal; in the data active = activation above about 40%; inconclusive = between about 15% and that limit
#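 DiscoveRx PathHunter D2 beta-arrestin cells (2,100/well) attached overnight, then compound-stimulated 90 min at 37 C in HBSS/10 mM HEPES/0.1% Tween-20 buffer; beta-galactosidase complementation read by luminescence after 1 h at ambient temperature. Dopamine 57 uM final (EC100) as control.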
# The depositor's hits bear a star; u = inconclusive; x = no result given. Compounds with a hit are over-represented: about 2.4% of the library has one in this group of screens.
SMILES,D2 ag-1,D2 PAM-1,D2 antag,D2 PAM-2,D2 ag-2
CCCCN(C)CCCNC(=O)c1cn(C)c2ccc(S(=O)(=O)N(C)C3CCCCC3)cc2c1=O,1,-16,34*,7,0
O=C(O)CNC(=O)c1ccccc1NC(=O)c1ccco1,0,-14,-3,5,1
CCCc1nnc(NC(=O)c2cc(=O)c3ccccc3o2)s1,-1,x,x,10,x
O=C(CC1SC(N2CCOCC2)=NC1=O)Nc1ccc(F)cc1 (centres undefined),x,-44,x,x,-3
O=C(Cc1ccccc1)Nc1cccnc1,3,0,-26,11,-5
CN1CCN(C(=O)c2ccccc2NC(=O)c2cccs2)CC1,1,5,37*,5,-3
CCOc1ccc(-c2cc(C(=O)NCCc3ccccc3)c3c(-c4ccc(C)cc4)[nH]nc3n2)cc1,-2,x,x,11,x
Cc1ccc(-c2csc(N3CCN(c4cc5c(cc4Cl)nc(-c4ccncc4)n5CCN4CCCCC4)CC3)n2)cc1,0,-12,4,5,-2
CCc1cc(C(=O)OC)c(NC(=O)CC2SC(=NC)N(C)C2=O)s1 (centres undefined),0,4,63*,-6,2
Cc1ccc(C(=O)N2CCOCC2)cc1S(=O)(=O)Nc1cccc(C)c1C,0,-2,42*,-1,-2
COc1cccc(NC(=O)CN(C)C(=O)CSc2nc(C)cc(C)n2)c1,-1,-1,41*,-5,-2
O=C(Nc1ccccc1C(=O)O)c1cccc(NS(=O)(=O)c2ccc(Br)cc2)c1,x,82*,x,x,3
Cc1cccc(CCNC(=O)C2CCN(S(=O)(=O)c3c(C)nn(C)c3C)CC2)c1,0,9,32*,-11,-2
CCOc1cccc2cc(-c3nc(-c4ccccc4C)no3)c(=O)oc12,1,x,x,3,x
CCN(CC)CCNC(=O)c1cc(Cl)c(N)cc1OC,1,-23,82*,-28,-7
Brc1cccc(CN2CCCCCC2)c1,-1,-4,-2,-12,-3
CN(c1ccc(C(=O)Nc2ccc(CC#N)cc2)cc1)S(C)(=O)=O,0,0,41*,4,-3
CCc1nn(CC(=O)Nc2ccc(C)c(F)c2)c(=O)c2cc3cc(C)ccc3n12,0,x,x,13,x
O=C1C(Nc2ccccc2)=C/C(=N/S(=O)(=O)c2cccs2)c2ccccc21,-2,-2,0,7,-5
COc1cc(-c2nnc(SCC(=O)N(C)C3CCCCC3)o2)cc(OC)c1OC,-1,x,x,-8,x
N#CC1=C(SCC(=O)NC23CC4CC(CC(C4)C2)C3)NC(=O)C(C#N)C12CCCCC2 (centres undefined),1,8,-39,94*,2
CCOC(=O)c1cc(NC(=O)c2ccc(Cl)cc2)c(=O)n2c1oc1ccc(Cl)cc12,1,-20,32*,15,0
O=S(=O)(Nc1ncn[nH]1)c1ccc2ccccc2c1,0,18,-11,4,-2
C=CCN1C(=O)CN=C1Nc1cccc(C)c1,x,1,x,x,-4
CCC(C)NC(=O)c1cn(CC)c2ccc(S(=O)(=O)N3CCc4ccccc4C3)cc2c1=O (centres undefined),0,x,x,4,x
SMILES,D2 ag-1,D2 PAM-1,D2 antag,D2 PAM-2,D2 ag-2
CCCSCCCNC(=O)c1cc2c(s1)CS(=O)(=O)C2,0,5,-5,0,-1
Cc1ccc(C)c(OCC(O)CN2CCC(Cc3ccccc3)CC2)c1 (centres undefined),0,-16,47*,0,-7
COc1cc(OC)cc(N(C(=O)c2snc(C(N)=O)c2N)C(C(=O)NCC2CCCO2)c2ccc(C)o2)c1 (centres undefined),0,x,11,35*,x
O=c1c(CN2CCN(Cc3ccccc3F)C(CCO)C2)coc2ccccc12 (centres undefined),9,-11,-19,1,3
CCOC(=O)Cn1ncc(-c2ccccc2)c1N,0,20,57*,-6,-2
CCN1CCCC1CNC(=O)c1cc(NC(C)=O)c(N(C)C)cc1OC (centres undefined),0,-18,69*,-19,-1
COc1ccc(F)cc1C(=O)C1CCCN(Cc2c[nH]c3ccccc23)C1 (centres undefined),0,-2,67*,-20,-3
